High-throughput results deposited in PubChem by National Center for Advancing Translational Sciences (NCATS).
Only some compounds are listed: those with a hit (about 11% of all), similar ones and a draw of the others.
Pf growth 48h: inhibits P. falciparum growth in the first generation, 48 h | P. falciparum luciferase growth in erythrocytes, 48 h | hit rate 5.9% among 310,000 | Potency, µM (top dose mostly 28.7 µM), for inactives: at the top dose activity change, negative = inhibition, most hits filed as inhibitors
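Luciferase-expressing parasites in RBCs, 2% Hct / 0.1% parasitemia final; RPMI 1640 + 0.5% Albumax; 37 C, 5% CO2, one generation; luminescence read-out, lower signal = inhibition.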
HCV inh: blocks hepatitis C virus; Huh7.5.1 HCVcc-Cre infection, luciferase reporter, 44 h; Potency, µM (series often up to 41.8 µM), without a hit: top-dose activity change, negative = inhibition, usual class: inhibitors; hit rate 3.4% among 340,000; AID 651820
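A cell-based infection assay in which seeded cells (1,000 per well) receive test compound after 4 h, are inoculated with HCVcc-Cre at approximately 0.5 moi, and are incubated 44 h before luminescence detection.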
Pf growth 96h: P. falciparum growth inhibition at 96 hour, primary screen for plastid delayed-death inhibitors; AID 504834; hit rate 6.9% among 320,000; Potency, µM (titrated, usually from 28.7 µM), inactives show top-dose activity change, negative = inhibition, actives largely listed as inhibitors; P. falciparum luciferase reporter growth, 96 h
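Two parasite generations (96 h, 37 C, 5% CO2) of compound exposure in infected erythrocytes (0.05% parasitemia, 2% hematocrit). Luciferase-reporter P. falciparum; decreased luminescence indicates inhibited growth, aimed at apicoplast-acting delayed death.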
AmpC inh detg: blocks E. coli AmpC beta-lactamase in detergent assay; Potency, µM (top dose mostly 114 µM), for the others: at the top dose activity change, negative = inhibition, actives largely listed as inhibitors; AID 485294; P00811; AmpC hydrolysis of nitrocefin, absorbance 480 nm, 0.01% Triton; hit rate 0.041% among 370,000;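 also: 0% = no-compound wells and -100% = no-enzyme wells; nearly all actives have a fitted effect of over 25% in size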
Target sequence (P00811 whole entry, looked up): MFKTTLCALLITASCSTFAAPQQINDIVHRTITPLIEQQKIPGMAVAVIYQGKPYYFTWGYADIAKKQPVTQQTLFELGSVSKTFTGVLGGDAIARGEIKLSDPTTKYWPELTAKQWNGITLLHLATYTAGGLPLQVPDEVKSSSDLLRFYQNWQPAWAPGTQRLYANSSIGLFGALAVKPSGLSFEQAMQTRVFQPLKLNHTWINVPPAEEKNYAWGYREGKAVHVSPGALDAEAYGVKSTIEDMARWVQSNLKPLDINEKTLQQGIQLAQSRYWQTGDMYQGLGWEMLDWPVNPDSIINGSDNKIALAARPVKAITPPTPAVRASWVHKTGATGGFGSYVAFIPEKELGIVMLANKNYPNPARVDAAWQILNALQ
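20 mM phosphate pH 7.0 + 0.01% (detergent screen) or 0.0001% Triton X-100; 5.3 nM AmpC reagent; cpd preinc 15 min RT; nitrocefin (800 uM stock) to start; A480 q20 s × 4 min; Activity was normalised to no-enzyme and no-compound control wells.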
AmpC no deterg: AmpC beta-lactamase inhibition without detergent | P00811 | Potency, µM (titrated, usually from 57.1 µM), inactives show top-dose activity change, negative = inhibition, actives largely listed as inhibitors | AmpC nitrocefin hydrolysis, absorbance 480 nm, 0.0001% Triton | hit rate 0.52% among 330,000;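 also: plate controls were no compound for no effect and no enzyme for full effect; nearly all actives have a fitted effect of over 20% in size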
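20 mM phosphate pH 7.0 + 0.01% (detergent screen) or 0.0001% Triton X-100; 5.3 nM AmpC reagent; cpd preinc 15 min RT; nitrocefin (800 uM stock) to start; A480 q20 s × 4 min; Activity was normalised to no-enzyme and no-compound control wells.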
AMA1-RON2 inh: disrupts binding of P. falciparum AMA1 to RON2; AlphaScreen AMA1-biotinylated RON2 peptide binding; Potency, µM (top dose mostly 58.2 µM), for the others: at the top dose activity change, negative = inhibition, most hits filed as inhibitors; hit rate 0.2% among 360,000;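 also: 0% = vehicle wells and -100% = peptide control; nearly all actives have a fitted effect of over 45% in size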
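AMA1 (3D7) with his tag at 25 nM final met compounds first, then biotinylated RON2 peptide at 25 nM; detection used donor plus acceptor beads, 10 µg/mL apiece, read by AlphaScreen after 30 min at room temperature.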
The depositor's hits bear a star; ? = inconclusive; · = no result given. Calls follow the shape of the dose curve; as a rule, active = well fitted curve in the direction sought with a large enough effect; inconclusive = small, poorly fitted or top-dose-only effect, or another doubt; inactive = no such curve, though single readings can be large; an effect the other way counts as inactive or inconclusive. Unless noted, % is scaled to controls: 0 for no effect and ±100 for the full control effect; potency is read from the fitted curve at half-maximal effect.

SMILES	Pf growth 48h	HCV inh	Pf growth 96h	AmpC inh detg	AmpC no deterg	AMA1-RON2 inh
Cc1cccc2sc(N(Cc3cccnc3)C(=O)C3CCCCC3)nc12	·	·	·	5%	·	·
Cc1cccc(Cn2c(=O)n(Cc3ccc(C(=O)NC4CCN(Cc5ccccc5)CC4)cc3)c(=O)c3ccccc32)c1	·	·	·	15%	·	·
N#C/C(=C\c1ccncc1)c1nc2ccccc2o1	13%	9%	4%	-2%	-40%	27%
CC1(C)Cc2cccc(OCC(=O)N3CCN(c4cccc(Cl)c4)CC3)c2O1	4.7µM*	?	?	-9%	78%	-24%
O=C(Nc1c2c(nn1-c1ccc(F)cc1)CS(=O)(=O)C2)c1ccc(Br)o1	12µM*	18%	?	6%	-33%	-10%
CCCOc1ccc(C(=O)Nc2ccc(S(=O)(=O)N3C[C@@H]4C[C@@H](C3)c3cccc(=O)n3C4)cc2)cc1	2.1µM*	3.2µM*	4.7µM*	2%	154%	?
Cc1nc2ccn(Cc3ccco3)c(=O)c2cc1C(=O)NCc1ccc(F)cc1	·	·	·	18%	·	·
Cc1onc(-c2c(F)cccc2Cl)c1C(=O)O/N=C(\N)c1ccc([N+](=O)[O-])o1	8.3µM*	?	12µM*	?	-32%	-13%
Cc1noc(C)c1S(=O)(=O)N(CC(=O)NC1CCC(C)CC1)c1ccc(C(C)C)cc1 (configuration not stated)	10µM*	-7%	?	-3%	2%	0%
COc1cc(NC(=O)CSc2nc3ccccc3cc2Cc2ccccc2)cc(OC)c1	12µM*	?	?	-13%	-19%	-7%
COc1ccc(S(=O)(=O)NCC(c2ccco2)N2CCOCC2)cc1OC (configuration not stated)	·	·	·	3%	·	·
CC1CCCC(NC(=S)NC(=O)c2cncc(Br)c2)C1C (configuration not stated)	13µM*	3%	23%	8%	-27%	34%
Fc1ccc(-c2noc3ncnc(NCCc4ccccc4)c23)cc1	·	·	·	-7%	·	·
CCCCn1c(NS(=O)(=O)c2ccccc2)c(C(=O)OCC)c2nc3ccccc3nc21	1.7µM*	?	?	-4%	-50%	-2%
CC1C/C(=N\NC(=S)NC(C)C)CC(C)(C)C1 (configuration not stated)	·	15%	2.9µM*	-5%	-11%	62%
COc1cc(NC(=O)Cn2nnc(-c3ccc(C(F)(F)F)cc3)n2)c(C(=O)O)cc1OC	·	·	·	1%	·	·
Cc1ccc(S(=O)(=O)N2CCCN(c3nc4cc(C)ccc4cc3C#N)CC2)cc1	?	22µM*	?	?	-16%	38%
CCOc1ccc(N2C(=O)S/C(=C\c3cccn3C)C2=O)cc1	3.3µM*	-23%	2.9µM*	2%	-28%	-11%
CN(C)c1ccc(Nc2ncnc3c2c(-c2ccccc2)cn3-c2cccc(Cl)c2)cc1	·	·	·	-5%	·	·
CC(C)(C)NC(=O)Cn1ccc(=N)c2ccccc21	?	-12%	-98%	?	-13%	-3%
C=CCn1c(SCCCC)nc(O)cc1=O	9%	2%	?	-11%	-14%	3%
O=c1n(CC2CO2)c(=O)n(CC2CO2)c(=O)n1CC1CO1 (configuration not stated)	9.5µM*	?	6µM*	·	·	20%
COc1ccc(-n2nc(C(=O)NCC(=O)NCc3ccc(F)cc3)c3ccccc3c2=O)cc1OC	20%	13µM*	-35%	?	-8%	?
CCCCc1nn2c(=O)cc(COC(=O)c3ccccc3NC(=O)C3CCCCC3)nc2s1	·	·	·	3%	·	·
CCN(CC)c1ccc(NC(=O)c2sc3nc(-c4ccccc4)cn3c2C)cc1	·	·	·	0%	·	·
SMILES	Pf growth 48h	HCV inh	Pf growth 96h	AmpC inh detg	AmpC no deterg	AMA1-RON2 inh
CCCCCn1c(CN2CCN(c3cccc(Cl)c3)CC2)nc2c1c(=O)n(C)c(=O)n2C	?	?	·	0%	84%	-6%
CCOC(=O)c1ccc(NC(=O)CN(c2ccc(C)cc2)S(=O)(=O)c2c(C)n[nH]c2C)cc1	13µM*	?	8%	-3%	1%	5%
COc1cccc(-c2nnc(NC(=O)c3ccc(Cl)s3)o2)c1	?	?	12µM*	?	-18%	120%
CCCOc1ccc(Oc2nc(NCC(C)C)nc(N3CCOCC3)n2)nn1	·	·	·	1%	·	·
CCC12CN3CC(C)(CN(C1)C3c1c[nH]c3ccccc13)C2=O (configuration not stated)	·	·	·	19%	·	·
Cc1ccc2[nH]c(=O)c(CN(CCCN3CCOCC3)C(=O)Nc3cccc(Cl)c3)cc2c1	8.3µM*	6%	1%	?	-18%	-5%
CCOc1ccccc1NC(=O)CSc1nnc(-c2ccco2)n1Cc1ccco1	?	?	?	-17%	28%	-15%
Oc1ccc(Nc2nc(-c3ccccc3)nc3ccccc23)cc1	-5%	10µM*	-66%	-6%	18µM*	-10%
Cc1ccccc1OCC(O)CNC1CCC(NCC(O)COc2ccccc2C)CC1 (configuration not stated)	0.93µM*	?	3.7µM*	-5%	112%	10%
CCCOC(=O)c1[nH]c2c(c1C)C(=O)CC(c1ccc(OC)c(OC)c1)C2 (configuration not stated)	?	-29%	?	?	-8%	4%
COc1ccc(-n2nc(C(=O)NCC(=O)NCc3ccc(F)cc3)c3ccccc3c2=O)c(OC)c1	8%	17%	10µM*	-4%	1%	10%
CCCCn1nc(CC(=O)O)c2ccccc2c1=O	-3%	?	10µM*	-9%	-9%	14%
Cc1cccc(C)c1NC(=S)NN(Cc1ccccc1)c1ccccc1	·	-13%	4.7µM*	2%	-21%	25%
CCc1ccc(Oc2c(C(F)(F)F)oc3c(CN4CCN(C)CC4)c(O)ccc3c2=O)cc1	·	·	·	22%	·	·
